Screens from PubChem BioAssay.
BL2 CD40 inh: CD40 pathway inhibition in BL2 cells; BL2 NF-kB luciferase reporter, CD40L-induced, 4 h; inhibition, % at 10 µM; 83,000 tested, 0.94% active; AID 1053188;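 active = mean inhibition of at least 50% with a set share of replicates also reaching that level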;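 note: 0% = neutral control wells and 100% = IKK inhibitor VII at 50 µM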
Active calls of the source: *; [ ] = dose if it differs, or a comment. This is one part of a sample in which hits are shown more often than they occur.

SMILES	BL2 CD40 inh
NC(=O)c1ccc(C23CC4CC(CC(C4)C2)C3)o1	-1
O=C(Nc1cccc(F)c1)N1CCCCN2[C@H](CO)[C@H](c3ccc(C#CC4CC4)cc3)[C@H]2C1	21
C[C@H]1CN([C@@H](C)CO)C(=O)Cc2cc(NC(=O)Cc3cn(C)c4ccccc34)ccc2O[C@H]1CN(C)Cc1ccc(C(F)(F)F)cc1	76*[25 µM]
C[C@H](CO)N1C[C@H](C)[C@H](CN(C)S(=O)(=O)c2ccc(Cl)cc2)OCc2ccccc2-c2ccccc2C1=O	25
[O-]C(=C(C(=S)Nc1cccc2ccccc12)[n+]1ccccc1)c1ccc2c(c1)OCCO2	55*
O=C(c1cccnc1)N1C[C@@H]2N[C@H](C1)C2c1ccc(-c2cccnc2)cc1 (some centres undefined)	11
COc1ccc(/C=N/NC(=O)c2nonc2C)cc1	64*
CCOC(=O)C1CCN(Cc2ccc(O)c3ncccc23)CC1	103*
O=C(Cc1ccccc1)N1CC[C@H]2[C@H](CO)Nc3ccc(-c4cccc(F)c4)cc3[C@H]21	4[25 µM]
Fc1ccc(NC2=NCCCCC2)cc1	8
Cc1nc2sccn2c(=O)c1CCN1CCC(=C(c2ccc(F)cc2)c2ccc(F)cc2)CC1	27*
COc1ccc2c3c(n(C)c2c1)[C@@H](CO)N(C(=O)C1CCOCC1)CC31CCN(C(=O)C2CCOCC2)CC1	4
O=C(c1cccs1)N1CCN(c2nc3ccccc3s2)CC1	-19
CCCN(C)C[C@H]1OCc2cnnn2CCCC(=O)N([C@H](C)CO)C[C@H]1C	1[25 µM]
CCCN(CC(=O)Nc1ccccc1OC)C(=O)c1ccccn1	-2
CN1CCN(C(CNS(=O)(=O)c2ccc(Br)cc2)c2ccc3c(c2)OCO3)CC1 (centres undefined)	-3
CCS(=O)(=O)N1Cc2ccccc2CC1C(=O)Nc1nc2ccccc2[nH]1 (centres undefined)	-83
C=CC(=O)N1C/C(=C/c2ccc(Cl)cc2)C(=O)/C(=C\c2ccc(Cl)cc2)C1	93*
N#C[C@@H]1[C@H](c2ccc(C#CC3CCCC3)cc2)[C@@H](CO)N1C(=O)Nc1ccc(F)cc1	48*
O=C(/C=C/c1ccccc1)CC(O)(c1ccccc1)C(F)(F)C(F)F (centres undefined)	56*
COc1ccccc1C(=O)COC(=O)c1cccs1	-58
Cc1cc(C(=O)COC(=O)c2n[nH]c(=O)c3ccccc23)c(C)n1C(C)C	-36
CC1CC(C)C(=O)C(C(CC2CC(=O)NC(=O)C2)OC(=O)CC(=O)c2ccccc2)C1 (centres undefined)	56*
CC=Cc1ccc2n(c1=O)C[C@H]1[C@H](CO)[C@@H](C(=O)NCc3ccccc3F)N[C@@H]21 (mixture of isomers)	-11[25 µM]
COc1ccc(NC(=O)Nc2ccc3c(c2)[C@H]2C[C@@H](CC(=O)N4CCN(C)CC4)O[C@H](CO)[C@H]2O3)cc1	3[25 µM]
SMILES	BL2 CD40 inh
C[C@H]1CN([C@@H](C)CO)C(=O)c2cccc(NS(=O)(=O)c3ccc(Cl)cc3)c2O[C@@H]1CN(C)Cc1ccc(C(=O)Nc2ccccc2N)cc1	-55[25 µM]
Cc1nn2c(NCc3cccnc3)c3c(nc2c1-c1ccccc1)CCC3	13
COCC(=O)N1[C@@H](CO)[C@H](c2ccccc2)[C@@H]1CN(C)C(=O)c1cccnc1	4
COc1ccccc1C(=O)NCCC(=O)Nc1ccc(C)cn1	8
C[C@@H]1CN([C@H](C)CO)C(=O)c2cc(NC(=O)Cc3ccccc3)ccc2O[C@@H](C)CCCCO[C@H]1CN(C)Cc1ccncc1	-13[25 µM]
COc1ccc2c3c(n(C)c2c1)[C@@H](CO)N(C(=O)Cc1ccccc1)CC31CN(C)C1	-4[25 µM]
Cc1ncn(-c2ccc(C(=O)Oc3ccccc3)cn2)n1	38*
CN1c2ccc(-c3cccc(F)c3)cc2[C@@H]2[C@@H](CCN2S(=O)(=O)c2cccc(F)c2)[C@@H]1CO	4
CS(=O)(=O)c1ccc(C(=O)OCC(=O)NC(=O)C2CCCCC2)cc1[N+](=O)[O-]	85*
COc1ccc(CNn2c(-c3cccc(C)c3)nc3ccccc3c2=O)cc1OC	-9
C[C@H]1CN([C@@H](C)CO)C(=O)c2ccccc2-c2ccccc2CO[C@H]1CN(C)Cc1ccccc1C(F)(F)F	33[25 µM]
N#C[C@H]1[C@@H](c2ccc(C#Cc3ccc(F)cc3)cc2)[C@H](CO)N1C(=O)Nc1ccc(F)cc1	-12
CN(C)c1ccc(NC(=O)c2ccc3nc[nH]c3c2)cc1	-59
CCCC#Cc1ccc([C@@H]2[C@H](C#N)N(C(=O)C3CCCC3)[C@H]2CO)cc1	6
O=C(C[C@@H]1C[C@H]2c3cc(NC(=O)c4cccnc4)ccc3O[C@H]2[C@@H](CO)O1)NC1CCCCC1	-6[25 µM]
OC[C@H]1Nc2ccc(-c3cccc(F)c3)cc2[C@@H]2[C@H]1CCN2Cc1ccc(F)cc1	-19[25 µM]
O=C(Nc1ccc2c(c1)[C@@H]1C[C@H](CC(=O)N3CCc4ccccc4C3)O[C@@H](CO)[C@@H]1O2)C1CCOCC1	-2[25 µM]
CO[C@H]1CN(C)C(=O)c2cc(NC(=O)c3cc(C)on3)ccc2OC[C@H](C)N(C(=O)C2CC2)C[C@@H]1C	2
O=S(=O)(c1cccc2cnccc12)N1CCNCC1	53*[25 µM]
Cc1ccccc1S(=O)(=O)N1[C@@H](C#N)[C@@H](c2ccc(C#CC3CCCCC3)cc2)[C@@H]1CO	-10
Cc1noc(C)c1S(=O)(=O)N(C)C[C@@H]1OCc2ccccc2-c2c(n(C)c3ccccc23)C(=O)N([C@@H](C)CO)C[C@H]1C	46[25 µM]
COc1cc(C(=O)OC2CCN(C)CC2)cc(OC)c1OC	16
Cc1nn2c(NCCN(C)C)c3c(nc2c1-c1ccccc1)CCCC3	-78
COc1ccc2c3c(n(C)c2c1)[C@H](CO)N(C)CC31CCN(C(=O)c2ccc3c(c2)OCO3)CC1	-3[25 µM]
CO[C@H]1CN(C)C(=O)c2ccc(NC(=O)C3CCC3)cc2OC[C@H](C)N(C)C[C@@H]1C	3
SMILES	BL2 CD40 inh
O=C(C[C@@H]1C[C@@H]2c3cc(NC(=O)C4CCOCC4)ccc3O[C@@H]2[C@H](CO)O1)NCc1cc(F)ccc1F	-12[25 µM]
O=C1c2ccccc2C(=O)C1c1ccc2ccccc2n1	52*
C[C@@H]1CN([C@H](C)CO)C(=O)c2cc(NS(=O)(=O)c3cccs3)ccc2O[C@H]1CN(C)Cc1ccc(C(=O)O)cc1	-8[25 µM]
C[C@@H]1CN(C)C(=O)Cc2cc(N(C)C)ccc2O[C@@H]1CN(C)C	-5
CCCc1cn(CC[C@@H]2CC[C@H](NC(=O)Cc3cccnc3)[C@@H](CO)O2)nn1	-8
O=C(Nc1cccc(F)c1)N1[C@@H]2CNC[C@H]1C2c1ccc(-c2cccnc2)cc1 (some centres undefined)	-6
CCS(=O)(=O)N1Cc2ccccc2CC1C(=O)Nc1nc2ccccc2s1 (centres undefined)	61*
COc1ccc(NC(=O)CCc2c(C)nc3nc(C)nn3c2C)cc1	2
COc1ccccc1NC(=O)N1CC[C@H]2[C@@H]1c1cc(-c3ccccc3)ccc1N(C)[C@H]2CO	-15
CCS(=O)(=O)N1CCCCN2[C@H](C1)[C@@H](c1ccc(-c3ccc(C(=O)N(C)C)cc3)cc1)[C@@H]2CO	-1[25 µM]
C[C@H]1CN(C)C(=O)c2cccnc2O[C@H]1CN(C)C	16
O=C1c2cccc3cccc(c23)C(=O)N1Cc1cccnc1	4
CC(C)NC(=O)N1[C@@H]2CN(C(=O)Nc3ccccc3)c3ccccc3[C@@H]2[C@@H]1CO	-25
C/C=C/c1ccc2c(c1)O[C@@H](CN(C)C(=O)Nc1cccc(F)c1)[C@H](C)CN([C@@H](C)CO)S2(=O)=O	-12[25 µM]
O=C(N[C@@H]1CC[C@H](CCNS(=O)(=O)c2ccc(F)cc2)O[C@@H]1CO)C1CCC1	-4[25 µM]
N#Cc1ccc(-c2ccc3c(c2)[C@H]2[C@H](CCN2C(=O)C2CCC2)[C@@H](CO)N3)cc1	47
Cc1ccccc1-c1ccc([C@H]2[C@H](CO)N3C(=O)CN(C(=O)c4ccncc4)C[C@@H]23)cc1	5[25 µM]
O=C(CCCCC(=O)OC1CCCCC1)OC1CCCCC1	-10
